# Source: PubChem BioAssay AID1159580 (chemical genetic matrix, 2015)
# Among all 5,500 compounds or so, about 2,000 (36%) were called active. Not shown: some 18% with an inconclusive outcome. Some of the results follow. A number with no mark means an inactive call. Rule as the data show it: active = normalized growth mostly below about 0.91 (no sharp cut-off); inconclusive = no clear call, values can overlap the other calls; inactive = mostly above about 0.92.
# Test: chemical genetic growth profiling, strain panel (AID 1159580);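 also: tested at 20 µM; growth read once vehicle control cultures reached saturation at 30 °C; 1 = growth at the plate median or of vehicle wells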
# Conditions: growth OD
# [1] = S. cerevisiae deletion strains, locus YAL013W, strain DEP1, stronger effect = lower value
# [2] = S. cerevisiae deletion strains, locus YBR229C, strain ROT2, stronger effect = lower value
# [3] = S. cerevisiae deletion strains, locus YDL101C, strain DUN1, stronger effect = lower value
# [4] = S. cerevisiae deletion strains, locus YDR150W, strain NUM1, stronger effect = lower value
# [5] = S. cerevisiae deletion strains, locus YEL061C, strain CIN8, stronger effect = lower value
# [6] = S. cerevisiae deletion strains, locus YGR078C, strain PAC10, stronger effect = lower value
# [7] = S. cerevisiae deletion strains, locus YHR030C, strain SLT2, stronger effect = lower value
# [8] = S. cerevisiae deletion strains, locus YHR087W, strain rtc3, stronger effect = lower value
# [9] = S. cerevisiae deletion strains, locus YJR043C, strain POL32, stronger effect = lower value
# [10] = S. cerevisiae deletion strains, locus YJR075W, strain HOC1, stronger effect = lower value
# [11] = S. cerevisiae deletion strains, locus YLR039C, strain RIC1, stronger effect = lower value
# [12] = S. cerevisiae deletion strains, locus YLR058C, strain SHM2 (second series), stronger effect = lower value
# [13] = S. cerevisiae deletion strains, locus YLR085C, strain ARP6, stronger effect = lower value
# [14] = S. cerevisiae deletion strains, locus YLR262C, strain YPT6, stronger effect = lower value
# [15] = S. cerevisiae deletion strains, locus YML094W, strain GIM5, stronger effect = lower value
# [16] = S. cerevisiae deletion strains, locus YMR219W, strain ESC1, stronger effect = lower value
# [17] = S. cerevisiae deletion strains, locus YMR307W, strain GAS1, stronger effect = lower value
# [18] = S. cerevisiae deletion strains, locus YNL153C, strain GIM3, stronger effect = lower value
# [19] = S. cerevisiae deletion strains, locus YNL298W, strain CLA4 (second series), stronger effect = lower value
# [20] = S. cerevisiae deletion strains, locus YNL322C, strain KRE1, stronger effect = lower value
# [21] = S. cerevisiae deletion strains, locus YNR030W, strain Alg12, stronger effect = lower value
# [22] = S. cerevisiae deletion strains, locus YOL006C, strain TOP1, stronger effect = lower value
# [23] = S. cerevisiae deletion strains, locus YPL055C, strain LGE1, stronger effect = lower value
# [24] = S. cerevisiae deletion strains, locus YPL241C, strain CIN2, stronger effect = lower value
# [25] = S. cerevisiae deletion strains, locus YPR135W, strain CTF4, stronger effect = lower value
# [26] = S. cerevisiae deletion strains, locus YNL128W, strain TEP1, stronger effect = lower value
smiles,measurement,setting,value
CC(C)(C)c1cc(C(=O)NN)n[nH]1,normalized growth,[1],1.01
same,normalized growth,[2],1.01
same,normalized growth,[3],0.973
same,normalized growth,[4],0.995
same,normalized growth,[5],1.01
same,normalized growth,[6],0.996
same,normalized growth,"S. cerevisiae deletion strains, locus YGR229C, strain SMI1, stronger effect = lower value",1
same,normalized growth,[7],1.06
same,normalized growth,[8],1
same,normalized growth,"S. cerevisiae deletion strains, locus YJL187C, strain SWE1, stronger effect = lower value",0.988
same,normalized growth,[9],0.997
same,normalized growth,[10],0.979
same,normalized growth,[11],1.08
same,normalized growth,[12],0.995
same,normalized growth,[13],1.15
same,normalized growth,[14],1.04
same,normalized growth,[15],1.04
same,normalized growth,[16],1
same,normalized growth,"S. cerevisiae deletion strains, locus YMR263W, strain SAP30, stronger effect = lower value",0.984
same,normalized growth,[17],1
same,normalized growth,[18],0.991
same,normalized growth,[19],1.01
same,normalized growth,[20],0.997
same,normalized growth,[21],1
same,normalized growth,[22],1.09
same,normalized growth,[23],1.04
same,normalized growth,[24],0.953
same,normalized growth,[25],1.21
same,normalized growth,"S. cerevisiae strains, strain wild type, stronger effect = lower value",1.01
O=c1cc(-c2ccccc2)[nH]c2nc(Cl)ccc12,normalized growth,"S. cerevisiae deletion strains, locus YAL040C, strain CLN3, stronger effect = lower value",0.964
same,normalized growth,"S. cerevisiae deletion strains, locus YCL061C, strain MRC1 (second series), stronger effect = lower value",1
same,normalized growth,[4],1.01
same,normalized growth,"S. cerevisiae deletion strains, locus YDR363W, strain ESC2, stronger effect = lower value",0.979
same,normalized growth,"S. cerevisiae deletion strains, locus YER002W, strain NOP16, stronger effect = lower value",1.03
same,normalized growth,[26],0.962
same,normalized growth,"S. cerevisiae deletion strains, locus YNL175C, strain NOP13, stronger effect = lower value",0.989
same,normalized growth,"S. cerevisiae deletion strains, locus YNL197C, strain WHI3, stronger effect = lower value",1.01
same,normalized growth,"S. cerevisiae deletion strains, locus YNL224C, strain SQS1, stronger effect = lower value",0.977
same,normalized growth,"S. cerevisiae deletion strains, locus YOR083W, strain WHI5 (second series), stronger effect = lower value",0.989
same,normalized growth,[23],0.997
same,normalized growth,[24],1
O=C(Nc1cc(-c2ccccc2)[nH]n1)c1ccccc1,normalized growth,[1],0.938
same,normalized growth,[2],0.947
same,normalized growth,[3],0.935
same,normalized growth,"S. cerevisiae deletion strains, locus YDL134C, strain PPH21, stronger effect = lower value",0.923
same,normalized growth,[4],1.03
same,normalized growth,[5],0.867 (active)
same,normalized growth,[6],0.936
same,normalized growth,[7],0.619 (active)
same,normalized growth,[8],0.913
same,normalized growth,[9],0.919 (active)
same,normalized growth,[10],0.902
same,normalized growth,"S. cerevisiae deletion strains, locus YKL190W, strain CNB1, stronger effect = lower value",0.89 (active)
same,normalized growth,[11],0.719 (active)
same,normalized growth,[12],0.982
same,normalized growth,[13],0.634 (active)
same,normalized growth,[14],0.79 (active)
same,normalized growth,[15],0.888
same,normalized growth,[16],0.968
same,normalized growth,[17],0.492 (active)
same,normalized growth,[26],0.973
same,normalized growth,[18],0.946
same,normalized growth,[19],0.844
same,normalized growth,[20],0.988
same,normalized growth,[21],0.867 (active)
same,normalized growth,[22],0.63 (active)
same,normalized growth,[23],0.907
same,normalized growth,[24],0.865
same,normalized growth,[25],0.488 (active)
CC(C)(C)c1ccc(-c2cc(NC(=O)c3ccc(Cl)cc3)n[nH]2)cc1,normalized growth,"S. cerevisiae deletion strains, locus YAR019C, strain CDC15, stronger effect = lower value",0.986
same,normalized growth,"S. cerevisiae deletion strains, locus YBL105C, strain PKC1, stronger effect = lower value",1.02
same,normalized growth,"S. cerevisiae deletion strains, locus YBR135W, strain CKS1, stronger effect = lower value",1.02
same,normalized growth,"S. cerevisiae deletion strains, locus YBR136W, strain MEC1, stronger effect = lower value",1.01
same,normalized growth,"S. cerevisiae deletion strains, locus YBR160W, strain CDC28, stronger effect = lower value",0.99
same,normalized growth,"S. cerevisiae deletion strains, locus YDL017W, strain CDC7, stronger effect = lower value",1
same,normalized growth,"S. cerevisiae deletion strains, locus YDL028C, strain MPS1, stronger effect = lower value",1.03
same,normalized growth,[3],1.01
same,normalized growth,"S. cerevisiae deletion strains, locus YDL108W, strain KIN28, stronger effect = lower value",1.01
same,normalized growth,"S. cerevisiae deletion strains, locus YDL132W, strain cdc53, stronger effect = lower value",1.03
same,normalized growth,"S. cerevisiae deletion strains, locus YDL214C, strain PRR2, stronger effect = lower value",1.04
same,normalized growth,"S. cerevisiae deletion strains, locus YDR052C, strain DBF4, stronger effect = lower value",0.995
same,normalized growth,"S. cerevisiae deletion strains, locus YDR054C, strain cdc34, stronger effect = lower value",1.01
same,normalized growth,"S. cerevisiae deletion strains, locus YDR226W, strain ADK1, stronger effect = lower value",1.01
same,normalized growth,"S. cerevisiae deletion strains, locus YDR477W, strain SNF1, stronger effect = lower value",1.02
same,normalized growth,"S. cerevisiae deletion strains, locus YER123W, strain YCK3, stronger effect = lower value",1.01
same,normalized growth,"S. cerevisiae deletion strains, locus YER133W, strain GLC7, stronger effect = lower value",1.02
same,normalized growth,"S. cerevisiae deletion strains, locus YFL009W, strain cdc4, stronger effect = lower value",1.02
same,normalized growth,"S. cerevisiae deletion strains, locus YFL029C, strain CAK1, stronger effect = lower value",1.01
same,normalized growth,"S. cerevisiae deletion strains, locus YFR003C, strain YPI1, stronger effect = lower value",1.01
same,normalized growth,"S. cerevisiae deletion strains, locus YFR019W, strain FAB1, stronger effect = lower value",1.01
same,normalized growth,"S. cerevisiae deletion strains, locus YFR028C, strain CDC14, stronger effect = lower value",1.01
same,normalized growth,"S. cerevisiae deletion strains, locus YGR040W, strain KSS1, stronger effect = lower value",1.03
same,normalized growth,"S. cerevisiae deletion strains, locus YGR052W, strain FMP48, stronger effect = lower value",0.995
same,normalized growth,"S. cerevisiae deletion strains, locus YGR092W, strain DBF2, stronger effect = lower value",0.933
same,normalized growth,[7],1.08
same,normalized growth,"S. cerevisiae deletion strains, locus YHR079C, strain IRE1, stronger effect = lower value",1.1
same,normalized growth,"S. cerevisiae deletion strains, locus YHR082C, strain KSP1, stronger effect = lower value",1.1
same,normalized growth,"S. cerevisiae deletion strains, locus YHR205W, strain SCH9, stronger effect = lower value",0.96
same,normalized growth,"S. cerevisiae deletion strains, locus YIL147C, strain SLN1, stronger effect = lower value",1.04
same,normalized growth,"S. cerevisiae deletion strains, locus YJL095W, strain BCK1, stronger effect = lower value",0.999
same,normalized growth,"S. cerevisiae deletion strains, locus YJL128C, strain PBS2, stronger effect = lower value",0.978
same,normalized growth,"S. cerevisiae deletion strains, locus YJL157C, strain FAR1, stronger effect = lower value",1.01
same,normalized growth,"S. cerevisiae deletion strains, locus YJR016C, strain ILV3, stronger effect = lower value",1.03
same,normalized growth,"S. cerevisiae deletion strains, locus YJR066W, strain TOR1 (second series), stronger effect = lower value",0.983
same,normalized growth,"S. cerevisiae deletion strains, locus YJR066W, strain TOR1, stronger effect = lower value",1.05
same,normalized growth,"S. cerevisiae deletion strains, locus YKL048C, strain ELM1, stronger effect = lower value",1.03
same,normalized growth,"S. cerevisiae deletion strains, locus YKL067W, strain YNK1, stronger effect = lower value",1.02
same,normalized growth,"S. cerevisiae deletion strains, locus YKL101W, strain HSL1, stronger effect = lower value",1.05
same,normalized growth,"S. cerevisiae deletion strains, locus YKL193C, strain SDS22, stronger effect = lower value",1.03
same,normalized growth,"S. cerevisiae deletion strains, locus YKL203C, strain TOR2, stronger effect = lower value",1.09
same,normalized growth,"S. cerevisiae deletion strains, locus YLR113W, strain HOG1, stronger effect = lower value",1.03
same,normalized growth,"S. cerevisiae deletion strains, locus YLR133W, strain CKI1, stronger effect = lower value",1.02
same,normalized growth,"S. cerevisiae deletion strains, locus YLR403W, strain SFP1, stronger effect = lower value",0.971
same,normalized growth,"S. cerevisiae deletion strains, locus YML070W, strain DAK1, stronger effect = lower value",1.04
same,normalized growth,"S. cerevisiae deletion strains, locus YMR001C, strain CDC5, stronger effect = lower value",1
same,normalized growth,"S. cerevisiae deletion strains, locus YMR205C, strain PFK2 (second series), stronger effect = lower value",0.99
same,normalized growth,"S. cerevisiae deletion strains, locus YMR277W, strain FCP1, stronger effect = lower value",1.02
same,normalized growth,"S. cerevisiae deletion strains, locus YNL006W, strain LST8, stronger effect = lower value",0.999
same,normalized growth,"S. cerevisiae deletion strains, locus YNL020C, strain ARK1, stronger effect = lower value",1.03
same,normalized growth,"S. cerevisiae deletion strains, locus YNL161W, strain CBK1, stronger effect = lower value",1.02
same,normalized growth,"S. cerevisiae deletion strains, locus YNL183C, strain NPR1, stronger effect = lower value",1.04
same,normalized growth,"S. cerevisiae deletion strains, locus YNL207W, strain RIO2, stronger effect = lower value",1.01
same,normalized growth,"S. cerevisiae deletion strains, locus YNL222W, strain SSU72, stronger effect = lower value",0.992
same,normalized growth,"S. cerevisiae deletion strains, locus YNL307C, strain MCK1 (second series), stronger effect = lower value",1
same,normalized growth,"S. cerevisiae deletion strains, locus YOL078W, strain AVO1, stronger effect = lower value",1.01
same,normalized growth,"S. cerevisiae deletion strains, locus YOL136C, strain PFK27, stronger effect = lower value",1.03
same,normalized growth,"S. cerevisiae deletion strains, locus YOR061W, strain CKA2, stronger effect = lower value",0.993
same,normalized growth,"S. cerevisiae deletion strains, locus YOR119C, strain RIO1, stronger effect = lower value",1.1
same,normalized growth,"S. cerevisiae deletion strains, locus YOR231W, strain MKK1, stronger effect = lower value",1.02
same,normalized growth,"S. cerevisiae deletion strains, locus YOR329C, strain SCD5, stronger effect = lower value",1.04
same,normalized growth,"S. cerevisiae deletion strains, locus YPL031C, strain PHO85, stronger effect = lower value",1.02
same,normalized growth,"S. cerevisiae deletion strains, locus YPL153C, strain RAD53, stronger effect = lower value",1.01
same,normalized growth,"S. cerevisiae deletion strains, locus YPL204W, strain HRR25, stronger effect = lower value",1.01
same,normalized growth,"S. cerevisiae deletion strains, locus YPL209C, strain IPL1, stronger effect = lower value",1.01
same,normalized growth,"S. cerevisiae deletion strains, locus YPL256C, strain CLN2, stronger effect = lower value",1.21 [resistant] (active)
same,normalized growth,"S. cerevisiae deletion strains, locus YPR025C, strain CCL1, stronger effect = lower value",1
same,normalized growth,"S. cerevisiae deletion strains, locus YPR106W, strain ISR1, stronger effect = lower value",1.01
same,normalized growth,"S. cerevisiae deletion strains, locus YPR111W, strain DBF20, stronger effect = lower value",1
same,normalized growth,"S. cerevisiae deletion strains, strain NNK1, stronger effect = lower value",1.01
same,normalized growth,"S. cerevisiae deletion strains, strain TSCII, stronger effect = lower value",1.03
